# System: VDR:RXRa (NR concentration 270 nM, RXRa partner concentration 90 nM)
# Assay: PBM binding z-score (relative to random genomic background probes); higher = stronger binding; sequences stand for … in GC…GCGATTGACAGCGTAGAATGAAGG
# Experimental: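 Protein-binding microarray (Agilent 4x180K custom design, double-stranded 60-nt probes: 5' GC cap, 34-nt variable region, 24-nt constant primer region; full probe sequence given). Purified or IVT nuclear receptor:RXRα heterodimers (3:1 NR:RXRα, mostly 270:90 nM) or homodimers were incubated for 1 h in PBS with 2% milk and no ligand, then detected with Alexa488 antibodies. Fluorescence from o1-orientation probes (~5 replicates averaged) was converted to z-scores against 500 random hg19 background probes. Variable regions are seed direct-repeat (DR0–DR5) sites, all their single-nucleotide variants and half-site ablations.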
row,Sequence,PBM binding z-score
1,CCTACTGGTCCAAGGTCATTGATCAGTCAAAGCA,3.79
2,CGTCCAAGGTCGAAGGTCAGTGAAGAGATGACGG,3.23
3,TCTTGTAGGTCAATAGAGGTTAAGAAAGTGCGCT,4.85
4,CTATGTAGGTTAGGGGGGTCATTCAGTTTGAAAG,7.68
5,TAGCCTAGGTCATTCAGGGGCAAGTATAGAAAGC,5.23
6,CCTAGTTGTTCAGGAGGTCACACACCGGATATGA,3.9
7,TAGCCTAGGTCGTTCAGGGGCCAGTATAGAAAGC,0.798
8,CACACTAGGTCACAGAGGTCAAAGTCCGTGCGTA,8.14
9,CCTTACGGGTCACTGACAGGTTATAGCGTTTGGA,3.63
10,CCTACTGGGTCACGAAAGGTCATTGATTCAGTGA,6.48
11,TCTCGGAGGACACAAAGGTCAGAGCTTTCCAGAG,3.68
12,TCTCGGAGGACACCAAAGGTCAGAGCTCGACATC,3.38
13,CGAACTAGGTCAAGGGACAGTGAAAGGCGACGTA,0.899
14,ACTTACGGGTCTACGAGGTTATAGCACGCGTATA,2.83
15,CAAACTAGTTCAAGAGGTCAAAGTCCGCTTCCCG,5.54
16,CCTAGCAGGCCAATCTAGGTCACTCAAGGCTTGA,0.635
17,CGTCCAAGGTTAAGGTCAGTGAAAGAGACTCGAA,2.5
18,GCTGCTAGGTCAACTGATGGTCACCTAAAGCTCG,2.05
19,TAGCCGAGGTCATTCAGGGGCCAGTATAGAAAGC,5.89
20,AGTCAAAGTTCAGGACGACGTAACGTAAAGCACG,2.18

row,Sequence,PBM binding z-score
1,CAAACTAGGTCAAAAGGTCAAAGTCCGCTTCCCG,6.32
2,CCTACTGGGCCACGAAAGGCCATTGATTCAGTGA,-0.147
3,CAAAATAGGTCACAGAGGTCAAAGTCCGTGCGTA,8.21
4,CGAACAAGGTCATTGACAGGACAGTGAATAGTAA,4.88
5,CGTCCAAGGTCACGGTCAGTGAAAGAGACTCGAA,5.13
6,AATACAGGGTCATCGTAGGTCAGAGTACGCACAG,6.2
7,CGCACTAGGTCATCCAGGACAGTGAATACATTGA,4.38
8,CGAACAAGGTCATCCAGGACAGTGAATACATTGA,6.39
9,TTACCAAGGTCAAAGGTCGTTGATGCACGCCTTG,6.42
10,GCTGCTAGTTCAACTGATGGTCAGCTAAAGCTCG,0.168
11,GCTGCTAGGTCAACTGATGGTCATCTAAAGCTCG,2.28
12,ATATGTAGGTTACATCCGGGTCATCCAGGCTATG,4.14
13,CCTACTGGGCCAAAAAGTTCATTGATGCCGATAA,3.68
14,ATATGTAGGTTGGGGTCATTCAGAAAGTAGGGAA,6.03
15,TACCCTAGGTCATTCAGGGGCCAGTATAGAAAGC,3.44
16,CGTCAAAGGTCAACTAAGGTAACGTAAAGCACGC,6.2
17,CGTCCGAGGTCATAGGAGGTCAGTGAAGACAGAT,7.1
18,CCAACTAGGTCAAAGGACAGTGAAAGGCGACGTA,1.45
19,TATACAGGGTCAAAGGCCAAAGTACGAATGTCGA,5.31
20,ATCGAAAGGTCGACCAGGTGAGTATACACCGTTT,3.73
